Results reported in article PMC4102417.

The compounds below were run on murine 3T3 fibroblasts (assay: primary screen, percent viability or growth; higher = less effect of the substance).
Description: Similarly, for measuring the cytotoxicity concentration (CC50) for 3T3 fibroblast cells, cultures were incubated with drugs for 72 hours and developed using Alamar Blue (Alamar Biosciences Inc, Sacramento, CA) as previously described.

Row | Structure (SMILES) | Mammalian (3T3) cell % growth at 10 uM [%]
1 | O=C1C=C2C(=CCOC2O)O1 (stereo not drawn) | 0.5
2 | CCOC(=O)C1=C(COCCN)NC(C)=C(C(=O)OC)C1c1ccccc1Cl.O=S(=O)(O)c1ccccc1 (stereo not drawn) | 100
3 | COc1c(O)cc2oc3cc(O)c(CC=C(C)C)c(O)c3c(=O)c2c1CC=C(C)C | 5.5
4 | O=c1cc(-c2ccccc2)oc2c(O)c(O)ccc12 | 72.6
5 | CCc1nc(N)nc(N)c1-c1ccc(Cl)cc1 | 97.6
6 | CNc1ccccc1C(=O)N1CCc2c([nH]c3ccccc23)C1=O | 75.7
7 | O=c1[nH]c(=O)n([C@H]2C[C@H](O)[C@@H](CO)O2)cc1F | 86.2
8 | CN(C)CCCN1c2ccccc2Sc2ccccc21.Cl | 98.7
9 | Cc1cc2nc3c(=O)[nH]c(=O)nc-3n(C[C@H](O)[C@H](O)[C@H](O)CO)c2cc1C | 0.9
10 | COc1cc(O)c(C(=O)c2ccccc2)cc1O | 47.4
11 | COc1ccc(-c2coc3cc(O)ccc3c2=O)c(O)c1O | 1.4
12 | Cl.Fc1ccc(C2CCNCC2COc2ccc3c(c2)OCO3)cc1 (stereo not drawn) | 100
13 | CC(=O)Oc1ccc2c(c1)CCC1C2CCC2(C)C1CC(OC(C)=O)[C@@H]2OC(C)=O (stereo partly drawn) | 60.7
14 | Clc1ccc(COC(Cn2ccnc2)c2ccc(Cl)cc2Cl)c(Cl)c1 (stereo not drawn) | 100
15 | COc1cc2c(cc1OC)C1C(=O)c3c(cc4c(c3O)C=CC(C)(C)O4)OC1CO2 (stereo not drawn) | 34.3
16 | C=C1CC[C@@H]2C(CC2(C)C)C(=O)CC[C@H]1O (stereo partly drawn) | 2.6
17 | CC(=O)N1CCN(c2ccc(OC[C@H]3CO[C@](Cn4ccnc4)(c4ccc(Cl)cc4Cl)O3)cc2)CC1 | 100

Row | Structure (SMILES) | Mammalian (3T3) cell % growth at 10 uM [%]
18 | O=c1[nH]c2ccccc2n1C1CCN(CCCC(c2ccc(F)cc2)c2ccc(F)cc2)CC1 | 8.1
19 | CCC(=O)O[C@H]1CC[C@H]2[C@@H]3CCc4cc(O)ccc4[C@H]3CC[C@]12C | 100
20 | COc1ccc2c(c1)OCC(Cc1ccc(OC)c(OC)c1)C2=O (stereo not drawn) | 84.5
21 | C=C1C2CCC3(C)C(c4ccoc4)OC(=O)CC13OC1CC(OC(C)=O)C(C)(C)C(CC(=O)OC)C12C (stereo not drawn) | 84.1
22 | COC(=O)CC1C(C)(C)C(OC(C)=O)C2C(OC(C)=O)C34OC2(O)C1(C)C3CCC1(C)C4=CC(=O)OC1c1ccoc1 (stereo not drawn) | 89.7
23 | CC1CCC2(NC1)OC1CC3C4CCC5CC(O)CCC5(C)C4CCC3(C)C1C2C.Cl (stereo not drawn) | 100
24 | O=c1c(-c2ccc(O)cc2)coc2cc(O)cc(O)c12 | 100
25 | Cl.NCC(=O)c1ccccc1 | 85.5
26 | O=C(O)/C=C/c1ccc(O)c(O)c1 | 2.5
27 | COc1cc(NC(C)CCCN)c2ncccc2c1.O=P(O)(O)O.O=P(O)(O)O (stereo not drawn) | 91.1
28 | CC1=CC(=O)c2ccccc2C1=O | 0.5
29 | O=c1cc(-c2ccc(O)cc2)oc2cc(O)cc(O)c12 | 73.6
30 | C=C1C(=O)C23C(O)C1CCC2C12COC3(O)C(O)C1C(C)(C)CCC2O (stereo not drawn) | 0.2
31 | CCN(CC)CCOc1ccc2c(c1)C(=O)c1cc(OCCN(CC)CC)ccc1-2 | 89
32 | O=C(/C=C(/O)c1ccccc1)c1ccccc1O | 100
33 | CC[C@@H]1/C=C/C=C/C[C@H](C)[C@@H](O)[C@](C)(O)C(=O)[C@H](C)[C@@H](O)[C@H](C)C(=O)[C@H](C)[C@@H](O)[C@H](C)/C=C/C(=O)O[C@H]2[C@@H](C)[C@@H](CC1)O[C@@]1(CC[C@@H](C)[C@@H](C[C@@H](C)O)O1)[C@@H]2C | 57.7
